Hit rate of the full screen: of about 340,000 compounds, about 1,000 (0.29%) were called active. No stated cut-off is given here; in the data, inconclusive means inhibition above about 27% without an active follow-up result; inactive means below that. A selection follows. Potency and affinity values are given separately.
Test: NS1A inhibition, H1N1 influenza, cell based functional assay (AID 504329)
Conditions: percent inhibition, at 12.5 µM, hits give high values

| Compound | inhibition |
| --- | --- |
| COc1ccc(C(=O)Nc2ccc(Cl)cc2C(=O)N2CCCC(C)C2)cc1OC (stereo not given) | -10.1% (inactive) |
| O=S1(=O)[C@H]2CC3O[C@]2(C[C@@H]3c2ccc(F)cc2)CN1Cc1ccc(Cl)cc1 | -1.02% (inactive) |
| COc1cc(C(=O)NC2CCN(Cc3nnnn3Cc3cccs3)CC2)cc(OC)c1OC | -19% (inactive) |
| CCCNc1ncnc2onc(C)c12 | -5.28% (inactive) |
| Oc1cc(NCc2ccc(Cl)cc2)cc2cccnc12 | -7.85% (inactive) |
| Clc1cnc(Nc2cccnc2)c(Cl)c1 | -6.41% (inactive) |
| O=C(Nc1ccncc1)c1cc2ccccc2cc1O | -5.8% (inactive) |
| Oc1cc(Nc2ccccc2)cc2cccnc12 | 3.79% (inactive) |
| c1ccc(-c2csc(Nc3cccnc3)n2)nc1 | 14.1% (inactive) |
| Oc1cc(NCc2ccc(F)cc2)cc2cccnc12 | -7.28% (inactive) |
| CC(=O)c1ccccc1OCC(O)CN1CCN(c2ccccn2)CC1 (stereo not given) | -18.6% (inactive) |
| CCOc1ccccc1N(CC(=O)Nc1ccccc1C(=O)N1CCOCC1)S(C)(=O)=O | -12.1% (inactive) |
| COC(=O)c1ccccc1NC(=O)Nc1cccnc1 | -5.77% (inactive) |
| CCOP(=O)(OCC)C(NC(=O)Nc1ccc(Cl)cc1)C(N)=O (stereo not given) | -4.5% (inactive) |
| COc1cccc2cc(C(=O)NCC3CCCO3)c(=O)oc12 (stereo not given) | 6.96% (inactive) |
| COc1ccc(/C(O)=C2\C(=O)C(=O)N(CCN3CCOCC3)C2c2ccccc2OC)cc1 (stereo not given) | -5.93% (inactive) |
| CCc1cccc(NC(=O)CSCc2cc(=O)[nH][nH]2)c1 | 4.49% (inactive) |
| Cc1cnc(-n2c(=S)[nH]c3ccccc3c2=O)s1 | -7.74% (inactive) |
| O=C(NCc1cc(C(F)(F)F)ccc1F)C1CCC(=O)N(C2CC2)C1 (stereo not given) | -6.88% (inactive) |
| CCN1CCN(c2ccc(N)cc2)CC1 | 11.3% (inactive) |
| Nc1ccc(N2CCN(c3ccc(F)cc3)CC2)cc1 | -1.58% (inactive) |
| N#Cc1ccc(C(=O)Nc2cc(C3CC3)nn2-c2ccccc2)cc1 | -9.27% (inactive) |

| Compound | inhibition |
| --- | --- |
| CC[n+]1c(C)sc2c3ccsc3ccc21 | 2.89% (inactive) |
| Cn1c(SCC(=O)Nc2ccc(C(N)=O)cc2)nc2c(c1=O)SCC2 | -1.68% (inactive) |
| Oc1ccccc1N=Nc1ccccc1O | 21.9% (inactive) |
| Oc1ccccc1N=N/C(=N/Nc1ccccc1O)c1ccccc1 | -1.57% (inactive) |
| CC(=O)NC1C(Oc2ccccc2C)OC2COC(c3ccco3)OC2C1O (stereo not given) | -4.4% (inactive) |
| Cc1ccn(CC(=O)N2CCCC(C(=O)c3cccc4ccccc34)C2)n1 (stereo not given) | 1.06% (inactive) |
| Cc1ccc(N2CC(C(=O)N3CCC(C(=O)NCCCOC(C)C)CC3)CC2=O)cc1 (stereo not given) | -11.9% (inactive) |
| COc1ccc(OCC(=O)N/N=C/c2cccc3cccnc23)cc1 | 27.8% (inactive) |
| Cc1ccccc1OCC(=O)N/N=C/c1cccc2cccnc12 | 11.7% (inactive) |
| O=C(COc1ccc(F)cc1)N/N=C/c1cccc2cccnc12 | -1.12% (inactive) |
| COc1cccc(/C=N/NC(=O)COc2cccc3cccnc23)c1O | -3.74% (inactive) |
| Cc1ccc(C(F)(F)F)cc1NC(N)=S | 5.01% (inactive) |
| COc1ccc(/C=N/Nc2nncn2N)cc1Br | 9.22% (inactive) |
| Nn1cnnc1N/N=C/c1ccc(Cl)cc1Cl | -12.4% (inactive) |
| Cc1ccc(N(C)S(=O)(=O)c2ccc3[nH]cc(C(=O)NCCCN4CCOCC4)c(=O)c3c2)cc1C | 4.79% (inactive) |
| Cc1cc(=O)[nH]c(N/N=C/c2ccccc2C(F)(F)F)n1 | -5.35% (inactive) |
| Nc1ccc(N=Nc2ccccc2)c(N)n1 | 18% (inactive) |
| Nc1ccc(N=Nc2ccccc2)c2ccccc12 | -3.26% (inactive) |
| COCCn1c(CN2CC(C)CC(C)C2)nc2c1c(=O)n(C)c(=O)n2C (stereo not given) | 3.18% (inactive) |
| CC[n+]1c(/C=C/C=C/N(C(C)=O)c2ccccc2)sc2ccccc21 | 25.6% (inactive) |
| CC[n+]1c(/C=C/N(C)c2ccccc2)sc2ccc(Cl)cc21 | 0.72% (inactive) |
| CN(C)c1ccc(/C=C/c2nc3ccccc3s2)cc1 | -0.93% (inactive) |

| Compound | inhibition |
| --- | --- |
| CN(C)c1ccc(/C=C/c2cc[n+](C)cc2)cc1 | 7.63% (inactive) |
| CCOc1nc(SCCOc2ccccc2)nc(N(C)C)n1 | 21.4% (inactive) |
| COc1ccc(NS(=O)(=O)c2cccc(C(=O)N/N=C(\C)c3ccncc3)c2)cc1 | -5.23% (inactive) |
| Oc1c(Cl)cc(Cl)c2cccnc12 | -14.4% (inactive) |
| Clc1cc2cccnc2c2ccccc12 | -7.93% (inactive) |
| Cc1ccc2ccc3ccc(C)nc3c2n1 | -7.29% (inactive) |
| O=S1(=O)NC(=NCCc2ccccn2)c2ccccc21 | -4.92% (inactive) |
| Clc1ccc2ccc3cccnc3c2n1 | -25.7% (inactive) |
| Cc1ccc2cccnc2c1N | -4.2% (inactive) |
| c1cnc2c(c1)ccc1ncccc12 | -2.85% (inactive) |
| O=Cc1ccc2ccc3cccnc3c2n1 | 9.05% (inactive) |
| CCc1cc(C(=O)N2CCCC(N3CCN(c4cccc(C(F)(F)F)c4)CC3)C2)n(C)n1 (stereo not given) | -0.25% (inactive) |
| CCO/C=C/C(O)(CNC(=O)COc1ccccc1F)C(F)(F)F (stereo not given) | -0.96% (inactive) |
| Cc1ccc(S(=O)(=O)N2CCN(S(=O)(=O)N3CCC(C)CC3)CC2)cc1C | 2.71% (inactive) |
| CC(=O)Nc1nnc(SCC(=O)N2CCc3ccccc32)s1 | -6.4% (inactive) |
| O=C(NNc1ccc(-c2csnn2)cc1)c1ccccc1C(F)(F)F | -23.8% (inactive) |
| CC1=C(C(=O)Nc2cc(C(=O)N3CCN(c4cccc(C)c4C)CC3)ccc2C)SCCO1 | 8.75% (inactive) |
| O=C(NC1=C(Nc2ccc(Cl)cc2)C(=O)c2ccccc2C1=O)c1ccccc1 | 12.2% (inactive) |
| Cc1cccc(NC2=C(NC(=O)c3ccccc3)C(=O)c3ccccc3C2=O)c1 | 28.6% (inactive) |
| CN(C1=C(NC(=O)c2ccccc2)C(=O)c2ccccc2C1=O)C1CCS(=O)(=O)C1 (stereo not given) | 4.18% (inactive) |
| O=C(NC1=C(Nc2ccc(F)cc2)C(=O)c2ccccc2C1=O)c1ccc(Cl)cc1 | -4.19% (inactive) |

Reference: PubChem BioAssay AID504329 (Southern Research Specialized Biocontainment Screening …, 2011)
